Compounds without any hit were thinned out: in the full panel of roughly 83,000, 20% have a hit.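 Growth was measured after 48 h exposure to one concentration of compound in 96-well plates. Values under 10 count as active.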 A number with no mark means an inactive call. Active and inactive are the calls of the source.

Test systems include DU-145 prostate; K-562 leukemia; MALME-3M melanoma; MDA-MB-231 breast; RXF 393 renal; SF-268 CNS; SF-539 CNS; UACC-257 melanoma; M14 melanoma; HCT-15 colon; HT29 colon; SNB-75 CNS; SNB-19 CNS; U251 CNS; PC-3 prostate; UACC-62 melanoma; LOX IMVI melanoma; SK-MEL-28 melanoma; SK-MEL-5 melanoma.
Assay in all cases: NCI-60 one-dose screen, 48 h (100 = growth as untreated, 0 = no growth, -100 = all killed)
Holding throughout (conditions): 10 µM unless noted

In the case of `COc1ccc(-c2nc3ccc(Cc4ccc5nc(-c6ccc(OC)cc6)[nH]c5c4)cc3[nH]2)cc1`, the growth with DU-145 prostate was 64.6%; in the test on K-562 leukemia it was 13.4%; in the test on MALME-3M melanoma, -13.1% (active); with MDA-MB-231 breast, 17.3%; in the test on RXF 393 renal, 93.9%; in the test on SF-268 CNS, 6.83% (active). In addition, the growth in the test on SF-539 CNS was 56.6%; in the test with UACC-257 melanoma, -20% (active); with M14 melanoma it was 40.1%; in the test on HCT-15 colon, 77.1%; in the test with HT29 colon it was 44.2%; in the test on SNB-75 CNS it was 92.9%. Also, the growth in the test with SNB-19 CNS was 49%; in the test on U251 CNS, 16.9%; with PC-3 prostate it was 43.3%; in the test with UACC-62 melanoma it was 38.2%; with LOX IMVI melanoma, 15.7%; with SK-MEL-28 melanoma, 82.3%.
For the compound `C=CCn1c(SCC(=O)Nc2ccc(/C(C)=N\O)cc2)nnc1-c1cc(-c2ccc(Cl)cc2)nc2ccccc12`, the growth with DU-145 prostate is 48.5%; with K-562 leukemia, 13.4%; in the test with MALME-3M melanoma it was 71.7%; in the test on MDA-MB-231 breast it was 35%; in the test on RXF 393 renal, 47%; in the test on SF-268 CNS, 38.2%. Also, the growth was 15.8% in the test on SF-539 CNS; 47.9% in the test with UACC-257 melanoma; 20.4% in the test with M14 melanoma; 25.1% in the test with HCT-15 colon; 24.7% in the test with HT29 colon; 40.9% in the test on SNB-75 CNS. For the same compound, the growth in the test on SNB-19 CNS was 49.4%; with U251 CNS, 25.8%; in the test on PC-3 prostate, 22.9%; in the test with UACC-62 melanoma, 25.5%; in the test on LOX IMVI melanoma, -66.6% (active); in the test with SK-MEL-28 melanoma, 45.3%.
Regarding `Nc1ccc(C(OC(=O)c2cc3ccccc3c(Cc3c(O)c(C(=O)OC(c4ccc(N)cc4)(c4ccc(N)cc4)c4ccc(N)cc4)cc4ccccc34)c2O)(c2ccc(N)cc2)c2ccc(N)cc2)cc1`, the growth with DU-145 prostate is 21.9%; in the test on K-562 leukemia, 7.72% (active); with MALME-3M melanoma, 5.78% (active); in the test on MDA-MB-231 breast it was -9.83% (active); with RXF 393 renal, 28%; with SF-268 CNS, 24.6%. For the same compound, the growth was 10.3% with SF-539 CNS; 6.17% (active) with UACC-257 melanoma; 14.9% in the test on M14 melanoma; 49.6% in the test on HCT-15 colon; 8.68% (active) with HT29 colon; 8.57% (active) with SNB-75 CNS. The growth in the test on SNB-19 CNS is 19%; in the test on U251 CNS it was 11.2%; in the test with PC-3 prostate, -3.26% (active); with UACC-62 melanoma, 10.7%; with LOX IMVI melanoma, 24%; in the test with SK-MEL-28 melanoma, 33.9%.
For `CCOCC(O)(c1ccc(Cl)cc1)c1ccc(Cl)cc1`, the growth in the test on DU-145 prostate was 96.1%; with K-562 leukemia, 88.1%; in the test with MALME-3M melanoma, 103%; with MDA-MB-231 breast, 100%; in the test with RXF 393 renal, 117%; in the test on SF-268 CNS, 97.4%. The growth in the test with SF-539 CNS is 104%; in the test on UACC-257 melanoma it was 94.1%; with M14 melanoma, 114%; in the test on HCT-15 colon it was 88.6%; in the test with HT29 colon, 81.4%; in the test with SNB-75 CNS, 103%. The growth is 106% in the test with SNB-19 CNS; 95.9% in the test with U251 CNS; 88.8% in the test on PC-3 prostate; 87% in the test on UACC-62 melanoma; 94.8% in the test with LOX IMVI melanoma; 108% with SK-MEL-28 melanoma.
For `Oc1c(-c2cc(C(F)(F)F)[nH]n2)cc(Cl)c(OCc2ccc(Cl)cc2)c1-c1ccc(Cl)c(C(F)(F)F)c1`, the growth was 10.2% with DU-145 prostate; 5.9% (active) with K-562 leukemia; -30.5% (active) in the test on MALME-3M melanoma; -5.89% (active) with MDA-MB-231 breast; -24.7% (active) with RXF 393 renal; -5.51% (active) in the test on SF-268 CNS. Also, the growth was -11.6% (active) in the test with SF-539 CNS; -2.82% (active) in the test on UACC-257 melanoma; -21% (active) in the test with M14 melanoma; -11.5% (active) in the test with HCT-15 colon; 6.96% (active) in the test on HT29 colon; -17.6% (active) in the test on SNB-75 CNS. For the same compound, the growth in the test with SNB-19 CNS is 18.6%; with U251 CNS it was 8.65% (active); with PC-3 prostate it was 4.7% (active); in the test on SK-MEL-5 melanoma, -60.2% (active); in the test with UACC-62 melanoma, -17.3% (active); with LOX IMVI melanoma, 1.76% (active). The growth in the test with SK-MEL-28 melanoma is -19.9% (active).
Turning to `CCN(CC)CCCC(C)N/C(c1cccc(OC)c1)=c1\c(=O)[nH]n(-c2c3ccccc3nc3ccccc23)c(=O)\c1=C(/NC(C)CCCN(CC)CC)c1cccc(OC)c1` (configuration not stated), the growth in the test on DU-145 prostate is -13.5% (active); with K-562 leukemia, -22.1% (active); in the test with MALME-3M melanoma, -93.9% (active); in the test on MDA-MB-231 breast, -51.9% (active); in the test with RXF 393 renal it was -78.3% (active); in the test with SF-268 CNS, -48.8% (active). Also, the growth is -91.5% (active) in the test on SF-539 CNS; -95.5% (active) with UACC-257 melanoma; -80% (active) in the test on M14 melanoma; 2.74% (active) in the test on HCT-15 colon; -68% (active) in the test on HT29 colon; -22.5% (active) in the test on SNB-75 CNS. Moreover, the growth with SNB-19 CNS is 13%; in the test with U251 CNS it was -73% (active); with PC-3 prostate, -57.7% (active); in the test with SK-MEL-5 melanoma it was -98.9% (active); with UACC-62 melanoma, -77.9% (active); in the test with LOX IMVI melanoma, -66.1% (active). Further, the growth in the test with SK-MEL-28 melanoma is -96% (active).
For the compound `Fc1cc(-c2nnc3sc(-c4ccc(Cl)cc4)nn23)c(Cl)cc1Cl`, the growth in the test on DU-145 prostate was 107%; with K-562 leukemia it was 116%; in the test on MALME-3M melanoma, 62%; in the test with MDA-MB-231 breast, 88.3%; in the test on RXF 393 renal, 97.4%; with SF-268 CNS, 98%. Further, the growth is 107% with SF-539 CNS; 103% in the test on UACC-257 melanoma; 102% in the test on M14 melanoma; 96.5% in the test on HCT-15 colon; 90.6% with HT29 colon; 75.5% in the test on SNB-75 CNS. Further, the growth in the test with SNB-19 CNS is 96.6%; with U251 CNS it was 91.7%; in the test with PC-3 prostate, 102%; in the test with UACC-62 melanoma it was 90.4%; in the test on LOX IMVI melanoma, 91.7%; in the test with SK-MEL-28 melanoma it was 84.4%.
For the compound `Cc1c(O)c(=O)n(-c2ccccc2)n1C`, the growth in the test with DU-145 prostate was 116%; with K-562 leukemia, 106%; in the test with MALME-3M melanoma, 112%; with MDA-MB-231 breast, 99.1%; with RXF 393 renal it was 124%; in the test with SF-268 CNS, 114%. Moreover, the growth was 97.6% in the test with SF-539 CNS; 119% in the test with UACC-257 melanoma; 100% in the test on M14 melanoma; 92.7% in the test with HCT-15 colon; 103% in the test with HT29 colon; 98.3% in the test with SNB-75 CNS. The growth in the test on SNB-19 CNS was 106%; in the test with U251 CNS, 105%; with PC-3 prostate it was 92%; with SK-MEL-5 melanoma it was 110%; in the test on UACC-62 melanoma, 98.7%; in the test on LOX IMVI melanoma, 105%. Further, the growth in the test on SK-MEL-28 melanoma is 111%.

The values above are taken from PubChem BioAssay (NCI).
